Compounds without any hit were thinned out: in the full panel of roughly 83,000, 20% have a hit.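 Cell lines were cultured in 96-well plates, exposed to a single compound concentration, and assessed for percent growth 48 hours later.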 Values without a mark were called inactive. Calls of active or inactive are those of the source. How the source made its calls: active means growth percent below 10; inactive means the rest.
Tests used:
Assay in all cases: NCI-60 one-dose screen, 48 h (100 = growth as untreated, 0 = no growth, -100 = all killed)
Conditions in all cases: 10 µM
[1] = system: 786-0 renal
[2] = system: MALME-3M melanoma
[3] = system: MDA-MB-231 breast
[4] = system: SF-268 CNS
[5] = system: SF-295 CNS
[6] = system: UACC-257 melanoma
[7] = system: UACC-62 melanoma
[8] = system: SK-MEL-28 melanoma
[9] = system: SK-MEL-2 melanoma
[10] = system: SN12C renal
[11] = system: TK-10 renal
[12] = system: ACHN renal
[13] = system: CAKI-1 renal
[14] = system: A498 renal
[15] = system: OVCAR-8 ovarian
[16] = system: OVCAR-5 ovarian
[17] = system: IGROV1 ovarian
[18] = system: OVCAR-3 ovarian
[19] = system: HS 578T breast
[20] = system: NCI/ADR-RES ovarian

| SMILES | growth [1] | growth [2] | growth [3] | growth [4] | growth [5] | growth [6] | growth [7] | growth [8] | growth [9] | growth [10] | growth [11] | growth [12] | growth [13] | growth [14] | growth [15] | growth [16] | growth [17] | growth [18] | growth [19] | growth [20] |
| --- | --- | --- | --- | --- | --- | --- | --- | --- | --- | --- | --- | --- | --- | --- | --- | --- | --- | --- | --- | --- |
| Cc1ccc(-c2nc(C#N)c(S(=O)(=O)N3CCN(S(C)(=O)=O)CC3)o2)cc1 | -76.2% (active) | -76.8% (active) | 77.6% | 88.5% | 155% | 57.7% | 53.4% | 34.3% | 75.5% | 78.1% | 97% | -97.9% (active) | 72% | 132% | 25.5% | 76.9% | 54.9% | -22% (active) | 100% | 57.6% |
| CC(C)(C)c1cc(/C=C2\S/C(=N/c3ncn[nH]3)NC2=O)cc(C(C)(C)C)c1O | 24.5% | 36.8% | 23.7% | 23.3% | 14.3% | 17.5% | 1.85% (active) | 21.6% | -7.9% (active) | 12.7% | 24% | 18.2% | 19.6% | 32.8% | 10.8% | 32.8% | 17.7% | 17.3% | 11.8% | 5.61% (active) |
| O=C(Nc1ccc(OCc2ccc(F)cc2)cc1)Nc1ccc(Cl)c(C(F)(F)F)c1 | 13.5% | -10.2% (active) | 6.32% (active) | 39% | -30.4% (active) | -1.33% (active) | 6.53% (active) | 31.4% | -34.7% (active) | 21.9% | 20.2% | 14.6% | 2.77% (active) | -9.28% (active) | 12.8% | 31.9% | 43.6% | 34.5% | 24% | 4.62% (active) |
| O=C(CSc1nc2ccccc2c(=O)n1-c1ccc(Cl)cc1)Nc1ccc(-c2nc3ccccc3[nH]2)cc1 | -76.9% (active) | -78.1% (active) | -14.8% (active) | -33.3% (active) | -7.28% (active) | 13.3% | -12.1% (active) | -62% (active) | 82.1% | -37.2% (active) | -31.9% (active) | 3.26% (active) | -67.9% (active) | 109% | -17.8% (active) | 67.8% | 53.2% | -35.5% (active) | -27.4% (active) | -3.44% (active) |
| O=[N+]([O-])c1cccc(-c2nnc3c(/C=C/c4ccccc4O)nc4ccccc4n23)c1 | 77.7% | 86.5% | 72.2% | 77.7% | 62.5% | 59.5% | 16% | 38.2% | 84.1% | 63.4% | 112% | 35.8% | 40.6% | 89.4% | 58.1% | 81.4% | 68.8% | 69.1% | 30.7% | 57.5% |
| COc1cccc(O)c1/C=C1\SCc2cc3c(OC)cccc3[o+]c21 | 105% | 107% | 102% | 103% | 99% | 103% | 98.7% | 105% | 110% | 101% | 111% | 104% | 96.8% | 141% | 107% | 105% | 104% | 108% | 111% | 108% |
| COc1cc(C2CC(c3ccccc3)=Nc3c(N)nc(N)nc3N2)ccc1Oc1nc(NCCO)nc(N2CCOCC2)n1 (stereo not given) | 89.2% | 93.3% | 97.1% | 88.8% | 105% | 101% | 97.1% | 100% | 99.7% | 94.8% | 110% | 103% | 93.9% | 113% | 102% | 107% | 93% | 109% | 78.9% | 109% |
